Compounds with a hit are over-represented: about 1.1% of the library has one in this group of screens.
WNV NS2B-NS3 inh – WNV NS2B-NS3 proteinase inhibition | P06935 | WNV NS2B-NS3 protease, fluorogenic substrate Ex360/Em465; stronger effect = lower value | actives 0.18% (n = 65,000) | z-score (test concentration not listed) | AID 577; in the data active means z-score below about -3
Target sequence (P06935 1371-1501 limits assumed): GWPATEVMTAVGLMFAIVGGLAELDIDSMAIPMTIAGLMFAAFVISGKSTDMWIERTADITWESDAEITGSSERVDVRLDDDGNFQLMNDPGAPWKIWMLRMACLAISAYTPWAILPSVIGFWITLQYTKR
Target sequence (P06935 1502-1679 limits assumed): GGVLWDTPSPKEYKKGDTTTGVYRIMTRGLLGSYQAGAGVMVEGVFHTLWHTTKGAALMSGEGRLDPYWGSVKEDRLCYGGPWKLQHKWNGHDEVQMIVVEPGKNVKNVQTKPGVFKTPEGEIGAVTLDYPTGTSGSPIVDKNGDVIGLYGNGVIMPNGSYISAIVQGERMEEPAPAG
HER2 expr 66K – inhibitors of human Her2 kinase expression. P04626. SKBR-3 HER2 protein level, AlphaScreen, 18-24 h; stronger effect = lower value. HER2 level % of control, % at 10 µM. actives 0.69% (n = 65,000). AID 645;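 active means HER2 level under 5% of the carrier-only control; inconclusive means no clear call, values can overlap the other calls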;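 further: 100% = DMSO carrier and 0% = 500 nM PU-H71 HSP90 inhibitor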
CatS block – inhibitors of human cathepsin S; P25774; recombinant cathepsin S, AMC dipeptide fluorescence, pooled mixtures; inhibition, %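 (tested at 5 µM per compound within 10-compound mixtures)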; actives 0.06% (n = 62,000); in the data active means inhibition above about 32%, passing the limit was not always enough; inconclusive means no clear call, values can overlap the other calls;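 further: 0% = enzyme without compound and 100% = blank without enzyme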
CatB block – human cathepsin B inhibition; AID 453; P07858; purified cathepsin B, fluorogenic substrate, fluorescence; actives 0.1% (n = 63,000); inhibition, %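 (tested at 10 µM)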; in the data active means inhibition above about 21%;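 further: 0% = enzyme with no compound and 100% = no enzyme blank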
CatB mix inh – human cathepsin B inhibition by mixtures; P07858; Purified cathepsin B, AMC dipeptide fluorescence, compound mixtures; inhibition, %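 (ten-compound pools at 5 µM per compound and 50 µM total)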; actives 0.06% (n = 62,000); in the data active means inhibition above about 22%, passing the limit was not always enough; inconclusive means no clear call, values can overlap the other calls;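 further: 0% = enzyme without compound and 100% = no enzyme blank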
CatL block – blocks human cathepsin L protease activity. P07711. purified cathepsin L, fluorogenic substrate, fluorescence. inhibition, %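 (tested at 10 µM)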. actives 0.17% (n = 58,000). AID 460; in the data active means inhibition above about 45%;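 further: 0% = enzyme with no compound and 100% = no enzyme blank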
The depositor's hits bear a star; ? = inconclusive; · = no result shown.

SMILES	WNV NS2B-NS3 inh	HER2 expr 66K	CatS block	CatB block	CatB mix inh	CatL block
COc1ccc(-c2nc3c(=O)n(C)c(=O)[nH]c3n2CCc2ccccc2)cc1	-3.5*	134	-32	7	-17	15
CCOC(=O)c1c(C)oc2c1c(C(c1ccncc1)N1CCOCC1)c(O)c1ccccc12 (stereo not drawn)	0.62	-12*	10	1	2	6
O=C1C2=C(SCCS2)C(=O)N1CCCO	0.71	1.1*	-14	2	-1	-3
COc1ccccc1-c1cc(C(F)(F)F)nc(N2CCN(c3ccc(F)cc3)CC2)n1	-0.23	110	3	3	-1	-5
Cc1ccc(NC(=O)c2cc(N(C)C)ccc2[P+](=O)O)cc1	-0.73	85	-11	2	1	-10
Nc1nonc1-c1nc2ccccc2n1CC(=O)NC1CCCC1	-0.6	105	-4	14	18	31
Cc1[nH]nc2cn[nH]c12	1	71	·	0	·	16
COc1cc(C2CC(C(F)(F)F)n3ncc(C(=O)O)c3N2)cc(OC)c1OC (stereo not drawn)	-5.8*	169	·	3	·	20
COc1ccc(-n2nnnc2SCC(=O)c2cccc(OC)c2)cc1	-0.27	84	3	5	5	3
Cc1ccc(-c2nnn(CC(=O)N(c3cccc(F)c3)C(C(=O)NC3CCCC3)c3ccco3)n2)o1 (stereo not drawn)	-0.0027	71	13	8	1	10
CCN(CC)C(=O)CSc1nnc([C@@H](N)Cc2ccccc2)o1	0.29	120	1	-2	-1	83*
Cc1onc(-c2ccccc2)c1C(=O)n1nnc2ccccc21	-0.22	2.2*	-4	-1	0	0
Cc1nn2c(-c3ccco3)nnc2c2ccccc12	-1	-1.1*	5	1	2	7
C=CCNC(=O)C1CC(=O)N(c2ccc(OCC(=O)NCc3ccccc3)cc2)C1 (stereo not drawn)	-0.99	121	-19	2	-3	·
O=C(Cc1ccccc1)NC1CCN(S(=O)(=O)c2cccc(F)c2)CC1	-0.53	70	7	0	2	33
Cc1c(C(=O)NCCN2CCOCC2)oc2ccccc12	-0.74	98	19	-3	1	7
CC(C)(C)NC(=O)CSc1ncnc2c1nnn2Cc1ccccc1Cl	-0.02	4.8*	13	-1	-4	0
CCN(CC(=O)NC1CCCCCC1)S(=O)(=O)c1ccccc1	0.38	-28*	9	1	6	12
COC(=O)Sc1nc(N2CCOCC2)c2c(c1C#N)CC(C)(C)OC2	-0.29	110	·	47*	·	3
COc1ccccc1C(=O)Oc1cc(N)n(S(=O)(=O)c2ccc(C)cc2)n1	-2.1	75	-5	12	18	-4
COc1ccc(N2CCN(S(=O)(=O)/C=C/c3ccccc3)CC2)cc1	-0.27	107	3	-6	6	12
NC(=O)c1ccsc1NC(=O)c1ccc(S(=O)(=O)N2CCCCC2)cc1	0.12	82	-13	8	-12	14
COCCCNC(=O)Cn1nc(-c2ccc(C)cc2)ccc1=O	-1.4	75	-3	3	5	-2
COc1cc2[nH]c(=O)n(CCC(=O)N3CCN(c4cccc(C)c4C)CC3)c(=O)c2cc1OC	-0.2	-23*	2	-6	1	4
CCn1c(SCC(=O)Nc2cccc(C)n2)nnc1-c1ccco1	-0.13	83	16	7	4	-4
SMILES	WNV NS2B-NS3 inh	HER2 expr 66K	CatS block	CatB block	CatB mix inh	CatL block
Cn1cccc1Cc1nnc(SCC(=O)NCC2CCCO2)n1-c1ccc(F)cc1 (stereo not drawn)	0.23	94	23	1	8	46*
Cc1ccc(-c2nnc(N3CCOCC3)c3ccccc23)cc1S(=O)(=O)NCC1CCCO1 (stereo not drawn)	0.07	97	9	7	8	12
CCCn1c(SCC(=O)Nc2cccc(C)n2)nnc1-c1ccco1	-0.06	-23*	12	0	-2	6
Nc1ccc(S(=O)(=O)Nc2ccccn2)cc1	-3.1*	103	8	3	1	0
CCOC(=O)COc1ccc(S(=O)(=O)Nc2ccc3c(c2)OCO3)cc1	0.31	48	34	-1	7	9
CCOc1c(Cl)cc(C(=O)NCCN2CCCCC2)cc1Cl	0.12	84	12	5	-2	7

Assay outcomes deposited in PubChem BioAssay by several laboratories.
